High-throughput results (PubChem)
HT1080 IDH1KD tx: kills HT-1080 cells with IDH1 knockdown; Potency, µM (titrated, usually from 46.1 µM), most hits filed as cytotoxic; actives 2% (n = 360,000); HT-1080 IDH1 knockdown viability, ATP luminescence, 48 h
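Luminescent ATP read-out (CellTiter-Glo, 10 min at room temperature) after 48 h compound exposure at 37 °C gave viability of IDH1-knockdown HT-1080 cells. Activity was normalised to DMSO and cell-free wells, then fitted as concentration-response curves.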
TDP1 cell CPT: DT40-hTDP1 cell growth loss with CPT | actives 12% (n = 420,000) | Potency, µM (titrated, usually from 46.2 µM), most hits filed as inhibitors | chicken DT40 Tdp1-/-;hTDP1 cells + 20 nM CPT, ATP luminescence, 48 h; note: nearly all actives have a fitted effect of over 55% in size
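Chicken DT40 Tdp1-/- cells complemented with human TDP1, 400 cells/well, exposed to compounds plus 20 nM camptothecin for at least 48 h at 37 C; viability read as ATP content by CellTiter-Glo luminescence.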
KB-3-1 tox: KB-3-1 parental cell cytotoxicity | Potency, µM (top dose mostly 46.1 µM), hits mostly cytotoxic | KB-3-1 viability, CellTiter-Glo ATP luminescence, 72 h | actives 1.4% (n = 400,000); note: nearly all actives have a fitted effect of over 60% in size
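Cytotoxicity measured as CellTiter-Glo luminescence after 72 h at 37 C. Compound titrations were pinned onto drug-naive KB-3-1 parental adenocarcinoma cells grown in DMEM with 10% FBS, and normalized data fitted to concentration-response curves.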
TDP1 cell noCPT: qHTS for Inhibitors of human tyrosyl-DNA phosphodiesterase 1 (TDP1): qHTS in cells in absence of CPT | Potency, µM (highest dose often 46.2 µM), most hits filed as inhibitors | DT40 Tdp1-/- hTDP1 cells, no CPT, ATP luminescence, 48 h | actives 15% (n = 420,000); note: nearly all actives have a fitted effect of over 55% in size
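A cellular qHTS used chicken DT40 cells lacking endogenous Tdp1 but carrying stably transfected human TDP1. Compounds were applied without camptothecin, and cell growth kinetics were judged by ATP-dependent luminescence after ≥48 hr.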
KB-V1 cytotox: kills drug-selected multidrug resistant KB-V1 cells | KB-V1 MDR cells viability, CellTiter-Glo, 72 h | Potency, µM (series often up to 46.1 µM), actives largely listed as cytotoxic | actives 3.4% (n = 400,000); note: nearly all actives have a fitted effect of over 60% in size
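Compound-treated KB-V1 multidrug-resistant cells, 72 h, 37 degrees C; viability by CellTiter-Glo. Fitted qHTS curves give the values.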
HT1080NT lethal: kills 2HG-producing HT-1080-NT fibrosarcoma cells; Potency, µM (titrated, usually from 46.1 µM), most hits filed as cytotoxic; AID 686970; HT-1080-NT fibrosarcoma viability, CellTiter-Glo ATP luminescence, 48 h; actives 1.6% (n = 360,000);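 note: NT is the 2HG producing partner of a matched IDH1 knockdown line; nearly all actives have a fitted effect of over 55% in size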
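Read-out is CellTiter-Glo luminescence after 10 minutes at room temperature, following 48 hours' compound treatment of HT-1080-NT cells (750 cells/well, RPMI, 5% FBS, 37 degrees C).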
Large screens that a line does not name were inactive. This is a sample that favours compounds with a hit; in the whole collection about 19% have one here. Calls come from the whole dose curve; as a rule, active = well fitted curve in the direction sought with a large enough effect; inconclusive = small, poorly fitted or top-dose-only effect, or another doubt; inactive = no such curve, though single readings can be large; an effect the other way counts as inactive or inconclusive.

O=C(Nc1ccc(N2CCN(C(=O)c3ccc(Cl)cc3)CC2)cc1)c1ccc(Br)o1	TDP1 cell CPT inconclusive, TDP1 cell noCPT inconclusive
COC(=O)c1ccc2c(=O)n(CC3CCCO3)c(SCC(=O)Nc3ccccc3OC)nc2c1 (configuration not stated)	TDP1 cell noCPT inconclusive, KB-V1 cytotox 3.26µM
COC(=O)c1c(-c2cccs2)csc1NC(=O)CN1CCOCC1	TDP1 cell noCPT inconclusive
COc1ccc(C)cc1S(=O)(=O)N1CCCC(C(=O)N2CCN(c3ccccc3)CC2)C1 (configuration not stated)	TDP1 cell CPT inconclusive
O=C(Nc1ccccc1N1CCOCC1)c1cccc2c(Br)cccc12	TDP1 cell CPT inconclusive, TDP1 cell noCPT 18.4µM
CC(=O)Nc1cccc(/C(C)=N/NC(=S)NC(C)C)c1	TDP1 cell CPT 3.7µM, KB-3-1 tox inconclusive, TDP1 cell noCPT 4.6µM, KB-V1 cytotox inconclusive, HT1080NT lethal inconclusive
O=C(Cc1ccccc1)Nn1c(-c2ccccc2F)nc2ccccc2c1=O	none
CC(C)C[C@@H](CN1CCCC1CN1C(=S)NC[C@@H]1Cc1ccc(O)cc1)N1C[C@H](Cc2ccccc2)N(CC2CCCCCC2)C1=S (some centres not stated)	TDP1 cell CPT inconclusive, TDP1 cell noCPT 23.1µM, KB-V1 cytotox inconclusive
NC(=O)c1c(-c2ccc(Cl)cc2Cl)csc1NC(=O)Cc1ccccc1	HT1080 IDH1KD tx inconclusive, TDP1 cell CPT 8.2µM, KB-3-1 tox inconclusive, TDP1 cell noCPT 9.2µM, KB-V1 cytotox inconclusive, HT1080NT lethal inconclusive
O=C(CSC1=Nc2ccccc2N=C(c2ccc(F)cc2)C1)NCc1ccc(Cl)cc1	TDP1 cell CPT 21µM, TDP1 cell noCPT inconclusive (no result: HT1080 IDH1KD tx, HT1080NT lethal)
COc1ccc(CNC(=O)C/C(C)=N/NC(=O)COc2ccc(C)cc2Br)cc1	HT1080 IDH1KD tx 18.4µM, TDP1 cell CPT 2.31µM, KB-3-1 tox 5.8µM, TDP1 cell noCPT 3.66µM, KB-V1 cytotox inconclusive, HT1080NT lethal 16.4µM
COc1ccc(-c2csc(NC(=O)CSCc3c(C)noc3C)n2)cc1OC	TDP1 cell CPT inconclusive, TDP1 cell noCPT 9.2µM (no result: KB-3-1 tox, KB-V1 cytotox)
COc1cc(F)ccc1-c1csc(C(C)(NC(C)=O)c2ccccc2)n1 (configuration not stated)	TDP1 cell CPT 11.6µM, TDP1 cell noCPT 5.17µM
CC1CCCC(NC(=O)CSc2nnc(-c3cccnc3)n2N)C1C (configuration not stated)	none
COc1cc(CNc2ncc(-c3ccc(Cl)cc3)n2C)cc(OC)c1OC	TDP1 cell CPT 13µM, TDP1 cell noCPT 2.1µM, KB-V1 cytotox inconclusive
O=C(C1CCCN(S(=O)(=O)c2cccc3nonc23)C1)N1CCN(c2cccc(C(F)(F)F)c2)CC1 (configuration not stated)	TDP1 cell CPT 15µM, KB-3-1 tox inconclusive, TDP1 cell noCPT 12µM (no result: HT1080 IDH1KD tx, HT1080NT lethal)
CCn1c(C)c(C)c2cc(C(=O)NCCCN3CCCCC3C)ccc21 (configuration not stated)	TDP1 cell CPT inconclusive
Cc1ccc(CNCCCSc2ncccn2)cc1	none
COc1ccc(Nc2cc(C(=O)NCc3ccccc3OC)c3ccccc3n2)cc1	TDP1 cell noCPT inconclusive (no result: HT1080 IDH1KD tx, HT1080NT lethal)
CCC(C)NC(=S)N1CCN(C)CC1 (configuration not stated)	HT1080 IDH1KD tx inconclusive
Cc1c(C(=O)NCc2cccc(C(F)(F)F)c2)sc(=O)n1Cc1ccccc1F	TDP1 cell CPT inconclusive, TDP1 cell noCPT 26µM, KB-V1 cytotox inconclusive
CCC(=NCCc1c(C)[nH]c2ccc(C)cc12)C1=C(O)CC(c2ccccc2)CC1=O (configuration not stated)	HT1080 IDH1KD tx 1.3µM, TDP1 cell CPT 0.58µM, KB-3-1 tox 0.73µM, TDP1 cell noCPT 0.82µM, HT1080NT lethal inconclusive
Cc1cccc(OCc2nnc(SCC(=O)N(c3ccccc3)C3CCS(=O)(=O)C3)o2)c1 (configuration not stated)	TDP1 cell CPT inconclusive
